Where “and” joins values, the source holds several entries; their conditions need not be identical. Equal entries are not always repeated. In all, about 5,500 compounds went through this assay and about 2,000 (36%) were called active. Another 18% or so got no clear call; they are omitted. No stated cut-off is given here; in the data, active means normalized growth mostly below about 0.91 (no sharp cut-off); inconclusive means no clear call, values can overlap the other calls; inactive means mostly above about 0.92. The list shows a part of the results.
Experiment: chemical genetic growth profiling, strain panel (AID 1159580);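 further: tested at 20 µM; growth read once vehicle control cultures reached saturation at 30 °C; 1 = growth at the plate median or of vehicle wells; lower values mean less growth of the strain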
Conditions: S. cerevisiae deletion strains, growth OD

Measured: normalized growth

C[C@@H]1C[C@@H]([C@H](O)CC2CC(=O)NC(=O)C2)C(=O)[C@@H](C)C1
active: locus YAL013W, strain DEP1, hits give low values 0.0595 | locus YAL021C, strain ccr4, hits give low values 0.0677 | locus YAL026C, strain drs2, hits give low values 0.0607 | locus YAL030W, strain snc1, hits give low values 0.0538 | locus YBL061C, strain skt5, hits give low values 0.0591 | locus YBR009C, strain hhf1, hits give low values 0.0595 | locus YBR021W, strain FUR4, hits give low values 0.0961 | locus YBR023C, strain chs3, hits give low values 0.0612 | locus YBR171W, strain sec66, hits give low values 0.075 | locus YBR229C, strain ROT2, hits give low values 0.031 | locus YBR231C, strain swc5, hits give low values 0.0623 | locus YBR279W, strain paf1, hits give low values 0.0578 | locus YCL011C, strain gbp2, hits give low values 0.0569 | locus YCL016C, strain dcc1, hits give low values 0.0627 | locus YCL029C, strain bik1, hits give low values 0.0585 | locus YCL069W, strain vba3, hits give low values 0.058 | locus YCR088W, strain abp1, hits give low values 0.0589 | locus YDL005C, strain med2, hits give low values 0.0714 | locus YDL035C, strain GPR1, hits give low values 0.0555 | locus YDL040C, strain nat1, hits give low values 0.0555 | locus YDL074C, strain BRE1, hits give low values 0.0968 | locus YDL101C, strain DUN1, hits give low values 0.0509 | locus YDL134C, strain PPH21, hits give low values 0.0498 | locus YDL185W, strain tfp1, hits give low values 0.0581 | locus YDL192W, strain arf1, hits give low values 0.0598 | locus YDR001C, strain nth1, hits give low values 0.0564 | locus YDR069C, strain doa4, hits give low values 0.0601 | locus YDR101C, strain arx1, hits give low values 0.0579 | locus YDR137W, strain rgp1, hits give low values 0.0878 | locus YDR150W, strain NUM1, hits give low values 0.0592 | locus YDR159W, strain sac3, hits give low values 0.0889 | locus YDR162C, strain NBP2, hits give low values 0.0524 | locus YDR195W, strain ref2 0.129 | locus YDR297W, strain sur2, hits give low values 0.0532 | locus YDR318W, strain mcm21, hits give low values 0.0664 | locus YDR334W, strain swr1, hits give low values 0.0608 | locus YDR335W, strain msn5, hits give low values 0.059 | locus YDR388W, hits give low values 0.0549 | locus YDR392W, strain spt3, hits give low values 0.0763 | locus YDR502C, strain sam2, hits give low values 0.061 | locus YEL003W, strain gim4, hits give low values 0.0527 | locus YEL037C, strain rad23, hits give low values 0.0554 | locus YEL061C, strain CIN8 (second series), hits give low values 0.0592 | locus YEL061C, strain CIN8, hits give low values 0.0496 | locus YER015W, strain faa2, hits give low values 0.0595 | locus YER016W, strain bim1, hits give low values 0.0609 | locus YER110C, hits give low values 0.0708 | locus YER111C, strain swi4, hits give low values 0.0709 | locus YER155C, strain BEM2 (second series), hits give low values 0.0899 | locus YER155C, strain BEM2, hits give low values 0.0629 | locus YER167W, strain BCK2, hits give low values 0.0564 | locus YFR010W, strain ubp6, hits give low values 0.0674 | locus YGL078C, strain dbp3, hits give low values 0.0553 | locus YGL086W, strain mad1, hits give low values 0.0574 | locus YGL167C, strain pmr1, hits give low values 0.0714 | locus YGL173C, strain kem1, hits give low values 0.0657 | locus YGL227W, strain vid30, hits give low values 0.06 | locus YGL240W, strain doc1, hits give low values 0.0796 | locus YGL248W, strain PDE1, hits give low values 0.0442 | locus YGL253W, strain hxk2, hits give low values 0.0535 | locus YGR078C, strain PAC10, hits give low values 0.0533 | locus YGR135W, strain pre9, hits give low values 0.0644 | locus YGR229C, strain SMI1, hits give low values 0.0652 | locus YGR252W, strain gcn5, hits give low values 0.175 | locus YHR013C, strain ard1, hits give low values 0.0947 | locus YHR027C, strain rpn1, hits give low values 0.0594 | locus YHR030C, strain SLT2, hits give low values 0.0489 and 0.101 | locus YHR079C, strain IRE1 (second series), hits give low values 0.0562 | locus YHR079C, strain IRE1, hits give low values 0.107 | locus YHR094C, strain hxt1, hits give low values 0.0562 | locus YHR129C, strain ARP1, hits give low values 0.0564 | locus YHR142W, strain chs7, hits give low values 0.0716 | locus YHR200W, strain rpn10, hits give low values 0.0589 | locus YIL066C, strain RNR3, hits give low values 0.0491 | locus YIL073C, strain SPO22, hits give low values 0.114 | locus YIL125W, strain kgd1, hits give low values 0.0558 | locus YIR030C, strain dcg1, hits give low values 0.0576 | locus YJL092W, strain hpr5, hits give low values 0.0581 | locus YJL095W, strain BCK1 (second series), hits give low values 0.0549 | locus YJL095W, strain BCK1, hits give low values 0.0583 and 0.105 | locus YJL115W, strain asf1, hits give low values 0.0707 | locus YJL129C, strain trk1, hits give low values 0.0813 | locus YJL134W, strain LCB3, hits give low values 0.0474 | locus YJL154C, strain vps35, hits give low values 0.0577 | locus YJL164C, strain tpk1, hits give low values 0.0602 | locus YJL166W, strain qcr8, hits give low values 0.0579 | locus YJL168C, strain set2, hits give low values 0.0578 | locus YJL187C, strain SWE1 (second series), hits give low values 0.0445 | locus YJL187C, strain SWE1, hits give low values 0.0553 | locus YJR043C, strain POL32, hits give low values 0.0691 | locus YJR066W, strain TOR1, hits give low values 0.000656

Reference: PubChem BioAssay AID1159580 (chemical genetic matrix, 2015)
